# pPAFAH FP inh: pPAFAH (human) enzyme inhibition; 330,000 compounds, 1.5% hits; recombinant pPAFAH, FP-rhodamine probe fluorescence polarization; AID 463082; Q13093; inhibition, % at 3.39 µM;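 active = inhibition above the mean inhibition across the screen plus 3 SD, cut at about 25% in these data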;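 also: inhibitors block binding of the rhodamine activity-based probe so polarization drops; 0% = enzyme with DMSO and 100% = wells lacking pPAFAH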
# PAFAH1B3 inh: PAFAH1B3 (human) inhibition | AID 492972 | inhibition, % at 3.39 µM | 340,000 compounds, 0.28% hits | recombinant PAFAH1B3, FP-rhodamine probe, fluorescence polarization;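 active = inhibition above the screen-wide average of all tested compounds plus 3 SD, cut at about 25% in these data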;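 also: 0% = enzyme with DMSO only and 100% = wells lacking PAFAH1B3 protein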
# M18AAP inhibitor: blocks P. falciparum M18 aspartyl aminopeptidase; recombinant PfM18AAP, H-Glu-NHMec fluorogenic cleavage; inhibition, % at 7.35 µM; 290,000 compounds, 1.2% hits; AID 1822;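 active = inhibition above the campaign mean inhibition over all tested compounds plus 3 SD, cut at about 28% in these data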;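 also: 0% = plate median of test compound wells and 100% = 2 mM ZnCl2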
# Pemphigus Ab inh: blocks pemphigus antibody binding to human desmoglein-3. P32926. DSG3-coupled beads, scFv-anti-DSG3-GFP binding, flow cytometry; hits give low values. binding (percent of control), % at 10 µM. 310,000 compounds, 0.48% hits. AID 588358;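 active = binding more than 3 SD below its plate's average and above zero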;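 also: hits lower antibody fragment binding to DSG3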
# PAFAH1B2 inh: blocks human PAF acetylhydrolase 1b catalytic subunit 2. P68402. recombinant PAFAH1B2, FP-rhodamine activity probe, fluorescence polarization. inhibition, % at 3.39 µM. 340,000 compounds, 1.2% hits. AID 492953;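 active = inhibition above the mean of all tested compounds plus 3 SD, cut at about 24% in these data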;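 also: 0% = enzyme with DMSO and 100% = wells lacking PAFAH1B2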
# PAFAH2 inh: inhibitors of human PAFAH2 | inhibition, % at 3.39 µM | Q99487 | 340,000 compounds, 0.99% hits | recombinant PAFAH2, FP-rhodamine activity probe, fluorescence polarization;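 active = inhibition above the mean over all tested compounds plus 3 SD, cut at about 30% in these data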;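 also: inhibitors block probe labeling of enzyme so polarization drops; 0% = enzyme with DMSO and 100% = wells lacking PAFAH2 protein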
# Numbers without * were called inactive; u = inconclusive; x = no result shown. An excerpt weighted towards active compounds, which were near 3.8% of everything screened.
SMILES,pPAFAH FP inh,PAFAH1B3 inh,M18AAP inhibitor,Pemphigus Ab inh,PAFAH1B2 inh,PAFAH2 inh
Cc1cc(C(=O)Nc2c(F)cc(F)cc2Br)n(-c2ccccc2)n1,2.0,3.8,-4.7,95.5,0.4,2.1
CN(C)S(=O)(=O)c1cccc(NC(=O)c2cccc(N3C(=O)CCC3=O)c2)c1,x,0.2,x,100.4,-0.1,0.8
CCOC(=O)N1CCN(C(=O)c2ccccc2NC(=O)COc2ccccc2)CC1,3.2,-1.4,0.9,112.1,49.2*,-4.0
Cc1ccc(NNC(=O)c2c(C)noc2C)cc1Cl,1.2,1.3,30.0*,x,9.4,7.8
Cc1cccnc1NC(=O)Nc1cccc(F)c1,x,x,x,104.9,x,x
CNC(=O)c1cc2c(s1)CCCCCC2,3.2,7.7,5.6,107.2,8.7,-10.1
COC(=O)c1ccc(C)c(NC(=O)CCNC(=O)c2ccc([N+](=O)[O-])cc2)c1,29.4*,-2.8,-9.7,109.5,3.0,-4.8
O=C(COC(=O)c1cnccn1)c1ccc(Cl)cc1,-0.2,0.4,2.5,102.0,4.3,3.9
O=C(CNc1cccc([N+](=O)[O-])c1)N1CCN(S(=O)(=O)c2ccc(Cl)cc2)CC1,x,4.5,x,99.0,24.5*,6.3
O=C(COC(=O)c1cc(Cl)nc(Cl)c1)NCCc1ccc(F)cc1,2.3,8.8,x,x,2.5,4.9
Cc1cc(Cl)ccc1OCC(=O)OCC(=O)N(CC(C)C)c1c(N)n(Cc2ccccc2)c(=O)[nH]c1=O,5.9,-1.1,x,98.8,4.4,11.8
COc1ccc(NS(=O)(=O)c2ccc(OCC(=O)N3CCOCC3)cc2)cc1,14.7,5.0,4.3,99.7,-3.6,-0.3
CCOc1ccccc1OCCCC(=O)NNC(=O)c1nn(C)c(=O)c2ccccc12,-6.8,2.5,x,u,6.7,0.0
Oc1c(Cl)cc(Cl)cc1Sc1cc(Cl)cc(Cl)c1O,76.8*,x,11.1,x,x,x
Cc1cc(=O)oc2c3c(cc(OCC(=O)NCC(=O)N[C@H](C(=O)O)C(C)C)c12)OC(C)(C)CC3,12.7,10.9,-18.5,109.4,2.7,14.2
CCCCCCC(=O)N/N=C/c1ccc(Br)cc1,5.1,-0.8,-1.6,126.0,3.0,-1.0
O=C(Cc1cccs1)N/N=C/C=C/c1ccco1,24.7*,0.8,1.9,99.7,5.9,6.4
Cc1ccc(NC(=O)Cc2ccc([N+](=O)[O-])cc2)c(Br)c1,-0.8,-4.6,1.8,6.2*,-0.4,-3.2
CC1CC(C)CN(c2ncc3c(n2)CC(c2ccccc2)CC3=O)C1 (stereo unspecified),3.9,-0.7,-3.4,71.5*,2.4,-7.0
CC(C(=O)Nc1ccc(F)cc1Cl)N1CCN(S(=O)(=O)c2cccs2)CC1 (stereo unspecified),0.7,9.5,x,99.5,4.6,2.7
CCc1cc2c(=O)[nH]c(-c3ccccn3)nc2s1,2.8,13.2,3.9,99.9,3.5,0.9
CC1=C(C(=O)OC2CCCCCCC2)C(c2ccc(O)cc2)NC(=O)N1 (stereo unspecified),0.6,6.2,-3.8,123.6,24.9*,5.8
CCOC(=O)c1cc(C)n(CCc2ccccc2)c1C,4.2,-6.0,-3.6,104.5,1.3,-6.9
Cc1nc2cc3ccccc3cc2s1,x,2.5,x,115.6,2.5,-3.4
O=C(O)CSc1cc(NS(=O)(=O)c2cccc([N+](=O)[O-])c2)c2ccccc2c1O,x,49.3*,-30.9,87.7,27.6*,27.7
SMILES,pPAFAH FP inh,PAFAH1B3 inh,M18AAP inhibitor,Pemphigus Ab inh,PAFAH1B2 inh,PAFAH2 inh
O=C(CP(=O)(c1ccccc1)c1ccccc1)Nc1nc2ccc(Cl)cc2s1,0.9,3.6,-4.8,113.5,4.3,5.2
C=C1C(=O)[C@@]23[C@H](O)C[C@@H]4C(C)(C)CC[C@H](O)[C@@]4(C)[C@@H]2CC[C@@H]1[C@H]3O,3.8,11.1,-12.5,113.8,86.0*,0.3
CC1CCN(S(=O)(=O)c2ccc(NC(=O)CSc3nnnn3C)cc2)CC1,1.7,-0.1,-2.5,101.3,42.5*,-3.9
O=c1[nH]c(CN2CCN(c3ccc([N+](=O)[O-])cc3)CC2)nc2ccsc12,9.7,-3.2,3.2,105.0,32.1*,-5.0
Nc1nc(Sc2ccc([N+](=O)[O-])c3nonc23)c2[nH]cnc2n1,x,37.6*,x,76.8,11.8,29.7*
COc1ccc(OC)c(/C=N\NC(=O)CC(=O)NCCc2ccccc2)c1,0.4,14.2,3.1,97.8,6.6,2.5
CCOc1ccc(-n2cc(-c3ccccc3)c3c(=S)nc[nH]c32)cc1,28.2*,3.2,1.0,127.9,3.0,3.5
CC(C)(C)C(=O)Nc1cc(C(F)(F)F)ccc1N1CCOCC1,5.4,-2.3,4.8,99.5,2.3,3.2
